From PubChem BioAssay
HT1080-NT tox: kills 2HG-producing HT-1080-NT fibrosarcoma cells | HT-1080-NT fibrosarcoma viability, CellTiter-Glo ATP luminescence, 48 h | Potency, µM (titrated, usually from 46.1 µM), for the others: at the highest dose activity, negative = less viability, actives largely listed as cytotoxic | 360,000 compounds, 1.6% hits | AID 686970;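 further: NT is the 2HG producing partner of a matched IDH1 knockdown line; 0% = DMSO-treated cells and -100% = media-only wells without cells; nearly all actives have a fitted effect of over 55% in size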
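Read-out is CellTiter-Glo luminescence after 10 minutes at room temperature, following 48 hours' compound treatment of HT-1080-NT cells (750 cells/well, RPMI, 5% FBS, 37 degrees C).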
KB-3-1 cytotox: kills parental KB-3-1 adenocarcinoma cells; KB-3-1 viability, CellTiter-Glo ATP luminescence, 72 h; Potency, µM (titrated, usually from 46.1 µM), usual class: cytotoxic; 400,000 compounds, 1.4% hits; further: on the % scale 0 is the no-effect control and ±100 the full control effect; nearly all actives have a fitted effect of over 60% in size
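Cells are dispensed, compounds pinned in, plates held at 37 °C for 72 h, then CellTiter-Glo is added and luminescence read after 10 minutes. Cell line: parental KB-3-1 in phenol-red-free DMEM, 10% FBS.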
HT1080 IDH1KD tx: toxicity to HT-1080 IDH1 knockdown cells (counter line); Potency, µM (doses to about 46.1 µM), without a hit: top-dose activity, negative = toxicity, most hits filed as cytotoxic; 360,000 compounds, 2% hits; HT-1080 IDH1 knockdown viability, ATP luminescence, 48 h;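 further: 0% = DMSO wells and -100% = cell-free medium wells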
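% activity derives from luminescence (CellTiter-Glo), normalised to DMSO and no-cell wells. HT-1080-IDH1KD cells, 750/well, had 48 h compound exposure at 37 °C.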
MCF10A rerep: inducers of DNA re-replication in MCF 10A breast cells | MCF 10A DNA re-replication, Hoechst nuclear intensity, 48 h | 350,000 compounds, 2.9% hits | Potency, µM (titrated, usually from 46.1 µM), for inactives: at the highest dose activity, positive = re-replication, actives largely listed as activators | AID 624296; further: % of control where 0% means no effect; nearly all actives have a fitted effect of over 50% in size
KB-V1 MDR tox: kills drug-selected multidrug resistant KB-V1 cells. KB-V1 MDR cells viability, CellTiter-Glo, 72 h. 400,000 compounds, 3.4% hits. Potency, µM (titrated, usually from 46.1 µM), actives largely listed as cytotoxic; further: on the % scale 0 is the no-effect control and ±100 the full control effect; nearly all actives have a fitted effect of over 60% in size
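KB-V1, DMEM (no phenol red) + 10% FBS; cpd pin-transferred, titration series; 72 h, 37 degrees C; CellTiter-Glo, luminescence. Data normalized, curve-fit.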
SW480 rereplic: DNA re-replication induction in SW480 cells. SW480 DNA re-replication, Hoechst DNA content imaging, 48 h. Potency, µM (highest dose often 46.1 µM), for inactives: top-dose re-replication activation, actives largely listed as activators. 340,000 compounds, 1.8% hits; further: % of control where 0% means no effect; nearly all actives have a fitted effect of over 55% in size
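Hoechst fluorescence of nuclei (405 nm excitation, 500-530 nm emission) measured by plate-scanning imager after 48 hr compound exposure at 37 C; re-replication scored as increased number of nuclei with elevated intensity.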
* = called active by the depositor; i = inactive; ? = inconclusive; nt = no result given; [ ] = another dose, or the depositor's remark. The list is not random: actives were taken first. Their share in the collection is about 8%. The call rests on the fitted dose curve; in most records, active means well fitted curve in the direction sought with a large enough effect; inconclusive means small, poorly fitted or top-dose-only effect, or another doubt; inactive means no such curve, though single readings can be large; an effect the other way counts as inactive or inconclusive. Potency means the concentration at half of the fitted maximal effect.

SMILES | HT1080-NT tox | KB-3-1 cytotox | HT1080 IDH1KD tx | MCF10A rerep | KB-V1 MDR tox | SW480 rereplic
Cn1c(NCCN2CCCC2)nc2cc(-c3ccccc3)sc2c1=O | ? | i | 13µM* | nt | i | nt
CCOc1cc(/C=C/C(=O)Nc2ccc(C(=O)NCCN(CC)CC)cc2)ccc1OCC(C)C | ? | 18.4µM* | ? | ? | i | -84.3%
CCOc1ccc(N(CC)S(=O)(=O)N2CCCC(C(=O)Nc3cc(Cl)ccc3C)C2)cc1 (centres undefined) | nt | i | nt | nt | i | nt
COc1ccc(C)c2sc(N(CCCN(C)C)C(=O)c3ccc(S(=O)(=O)N4CCc5ccccc5C4)cc3)nc12 | ? | ? | ? | 16.4µM* | 10.3µM* | ?
O=c1c2oc3ccccc3c2n(Cc2ccc(Cl)cc2)c(=O)n1Cc1ccccc1 | nt | i | nt | nt | ? | nt
NS(=O)(=O)c1ccc(Oc2ccc(S(N)(=O)=O)cc2)cc1 | 5.6% | i | 1.1% | -24.0% | i | -3.9%
COc1cccc2c(SCC(=O)N/N=C/c3ccc(O)cc3O)cc(C)nc12 | ? | ? | ? | 14.6µM* | i | 7.31µM*
CCOC(=O)c1[nH]c(C)c(CCC(=O)Nc2cc(C)ccc2OC)c1C | nt | i | nt | nt | i | nt
COCCn1cnc2c(c1=O)c1nc3ccccc3nc1n2/N=C/c1cccc(OC)c1 | 8.1% | i | 5.4% | ? | ? | ?
COc1cccc(CNC(=O)COC(=O)c2ccc(-c3ccc(O)cc3)cc2)c1 | ? | i | 20.6µM* | nt | ? | nt
N#CC(C#N)=C(Nc1ccc(F)cc1)SCc1cccc(F)c1 | ? | 16.4µM* | ? | 23.1µM* | ? | -31.9%
COc1ccc(C=CC(=O)c2ccc3cc(OC)c(OC)cc3c2)cc1OC | -23.6% | ? | ? | nt | i | nt
C=CCn1cc(/C=C/c2cc[n+](C)cc2)c2ccccc21 | ? | 4.11µM* | ? | ? | i | ?
Nc1c(C(=O)Nc2ccccc2)sc2nc3c(c(-c4ccco4)c12)CCC3 | -8.8% | ? | ? | ? | i | 2.4%
Cc1ccc(NC(=O)Cn2cccc2)cc1Cl | -7.2% | i | -15.9% | -6.9% | 18.4µM* | -2.8%
NC(Cc1ccc(C(F)(F)F)cc1)c1csc(Nc2nccc(C(F)(F)F)n2)n1 (centres undefined) | ? | ? | ? | nt | 23.1µM* | nt
FC(F)(F)c1cc(-c2ccccc2)nc2cc(-c3ccccc3)nn12 | nt | i | nt | nt | i | nt
CCN(CC)c1ccc(/C=N/NC(=O)c2cccc(S(=O)(=O)N3CCOCC3)c2)cc1 | -2.3% | i | -24.4% | 0.4% | i | -4.6%
CCN1CCN(c2nnc(-c3ccccc3)c3ccccc23)CC1 | 5.1% | i | 2.1% | -4.2% | ? | -7.5%
FC(F)(F)c1cccc(Sc2nc(-c3ccccc3)nnc2C(F)(F)F)c1 | ? | 20.6µM* | ? | 7.31µM* | ? | ?
Cc1ccc(C)c(CSCc2nc3ccccc3[nH]2)c1 | 3.6% | i | 0.3% | 18.4µM* | i | 1.7%
CC(C)CCNC(=O)c1ccc(CS(=O)(=O)Cc2ccccc2F)o1 | 8.3% | i | 2.8% | -2.7% | i | -3.2%
Cc1ccc(S(=O)(=O)NCc2ccccc2)cc1C(=O)N1CCCCC1 | 16.3% | i | 3.1% | 0.0% | i | -1.5%
CCCN(CC(=O)Nc1ccc(C)cc1Br)CC(=O)Nc1ccc(F)c(F)c1F | -2.7% | i | -14.8% | ? | 8.2µM* | 0.1%
Cc1ccc(S(=O)(=O)N2CCN(C(=O)c3ccc(N4CCC(C)CC4)c([N+](=O)[O-])c3)CC2)cc1 | 1.8% | i | -3.7% | 2.7% | 18.4µM* | -5.3%
O=C(C1CCCCC1)N1CCC(c2nc3c(nnn3Cc3ccccc3Cl)c(=O)[nH]2)CC1 | -8.8% | i | -0.7% | 2.7% | i | -0.6%
